# Compound activity deposited in PubChem BioAssay by Broad Institute.
# Compounds with a hit are over-represented: about 3.1% of the library has one in this group of screens.
# GSIS activator: GLuc luminescence reporter in INS-1E cells, primary screen for activators of glucose-dependent secretion of insulin; AID 743287, 2014; INS-1E GLuc reporter insulin secretion, 2-3 h; activation, % at 16.6 µM; 370,000 tested, 0.61% active;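 active means lowest replicate activation of at least 40%, so every replicate reaches that level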;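 further: 0% = median of neutral control wells and 100% = median of IBMX positive control wells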
# EWS-Fli block: EWS/Fli-driven NR0B1 reporter inhibitors, primary screen, A673 cells, NR0B1 luciferase, luminescence, MLPCN library | viability-normalised | inhibition, % at 12.6 µM | 350,000 tested, 0.67% active | AID 651661, 2012;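 active means mean inhibition of at least 50% after viability correction, with every replicate also passing that limit; inconclusive means mean reaches 50% but only one of two replicates passes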;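 further: firefly luciferase signal divided by Alamar Blue viability fluorescence both relative to DMSO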
# Statin myotox sup: suppressors of statin myotoxicity in C2C12 myotubes, primary screen, cell-based, single point, plate reader. C2C12 myotubes + simvastatin, ATP luminescence, 48 h; scaled: DMSO 0, geranylgeraniol control 100. rescue of ATP level, % at 7.49 µM. 330,000 tested, 0.78% active;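 active means mean ATP rescue above about 67%, or every replicate alone reaching that limit, limit read from the data, passing the limit was not always enough; inconclusive means no clear call, values can overlap the other calls; inactive means mean under the limit and some replicate under it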;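 further: myotubes were challenged with 10 µM simvastatin during compound exposure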
# miR-122 sensor: miR-122 Renilla sensor signal increase in Huh7, primary screen, miR-122 inhibitor project, cell-based, single point, plate reader; 340,000 tested, 0.3% active; Huh7 miR-122 Renilla luciferase sensor, 48 h; neutral wells = 0, positive control = 100; activation (reporter increase), % at 12.5 µM;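 active means mean replicate activation score at least 90 and every replicate individually at or above 90; inconclusive means only one of the two criteria met; inactive means neither criterion met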;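 further: higher luciferase means less miR-122 activity so hits act as miR-122 inhibitors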
# PAX8 inh HTS: inhibitors of PAX8-driven TPO luciferase reporter, primary screen, RMG-I cells, single concentration; SteadyGlo, 24 h; inhibition, % at 12.6 µM; 360,000 tested, 1.2% active; AID 652154, 2013;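 active means mean replicate inhibition at least 60% with every replicate also reaching 60%; inconclusive means only one of the two criteria is met; inactive means mean below 60% and not all replicates reaching 60%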;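 further: luciferase light reporting Pax8 driven TPO promoter activity; plate controls were median of neutral control wells for no effect and mitoxantrone controls for full effect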
# Env fusion inh: inhibitors of HIV-1 Env-driven cell-cell fusion, primary screen, HeLa-JRFL effector, CEM21 target cells, luciferase; AID 651610, 2012; 360,000 tested, 1.1% active; inhibition, % at 12.3 µM;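 active means mean replicate inhibition score of at least 50 and every replicate individually at or above 50; inconclusive means only one of the two criteria met; inactive means mean below 50 and not all replicates reaching 50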;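 further: 0% = plate neutral controls and 100% = maraviroc near 300 nM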
# Active calls of the source: *; ? = inconclusive; . = not tested or not shown; [ ] = another dose, or the depositor's remark.
SMILES,GSIS activator,EWS-Fli block,Statin myotox sup,miR-122 sensor,PAX8 inh HTS,Env fusion inh
Cc1ccc(S(=O)(=O)Nc2ccc3c(c2)C(=O)N([C@H](C)CO)C[C@H](C)[C@H](CN(C)C(=O)Cc2ccccc2)OCCCC[C@H](C)O3)cc1,-31.0,8.7,.,-12.6[16.7 µM],11.0,-50.1[16.7 µM]
O=C(NCc1ccccc1)C1C(=O)Nc2ccccc2C(=O)N1C1CCCC1 (stereo not drawn),10.9,2.2,.,.,-8.7,39.3
CCCNC(=O)C[C@@H]1CC[C@H]2[C@@H](COC[C@@H](O)CN2C(=O)C2CCOCC2)O1,-0.9,2.6,10.0,-2.5[16.7 µM],-18.8,.
Cc1ccc2[nH]c3c(N4CCc5ccccc5C4)ncnc3c2c1,.,.,.,3.0,5.4,81.3*
O=C(CCCc1ccccc1)NCCc1ccccc1,-2.7,-4.3,3.1,-1.4,-60.5,-3.4
COc1ccc(Cl)cc1C(=O)n1nc(C)cc1C,.,.,106.8*,1.1,.,.
CCOc1ccc(CCNC(=O)CSc2cc(=O)n(C)c3ccccc23)cc1OCC,56.6*,.,-2.1,13.6,0.3,9.6
CO[C@H]1CN(C)C(=O)c2ccc(NC(=O)Nc3cccc(F)c3)cc2OC[C@@H](C)N(C(C)=O)C[C@H]1C,-7.8,-1.8,-5.8,.,.,64.7*[16.7 µM]
CCc1cc2c(=O)c(-c3nc4ccccc4n3C)c(C(C)C)oc2c(CN2CCN(C)CC2)c1O,.,.,-3.5,-6.2,.,56.6*
CC(=O)/C=C/n1c(=S)oc2ccccc21,11.9,.,.,.,113.5*,-344.6
CC(C)[C@H]1COCCS(=O)(=O)N1Cc1ccc(Cl)cc1,-41.7,2.2,-3.0,-3.4,2.7,-10.3
C#CCN(C[C@@H]1[C@@H](OC(=O)NCc2ccc(OC)c(OC)c2)[C@@H](OC(=O)NCc2ccc(OC)c(OC)c2)CN(C(=O)OC(C)C)N1C(=O)OC(C)C)S(=O)(=O)c1ccc(C)cc1,-12.2,5.8,-11.5,-5.5,-6.5,-76.0
Oc1c(CN2CCN(c3ccccc3)CC2)cc(Br)c2cccnc12,-44.0,-4.4,23.3,-21.8,84.6*,-51.5
CCCNC(=O)N1[C@H](CO)[C@H](c2ccccc2)[C@H]1CNC(=O)c1cccc(F)c1,4.4,-1.4,32.7,14.3[16.7 µM],23.8,.
Cc1ccc(C2=NN=C(NC(=O)CSc3nc(C)cc(C)n3)SC2)cc1,.,?,.,.,76.0*,15.0
Nc1ncn([C@H]2C[C@H](O)[C@@H](CO)O2)c(=O)n1,.,20.3,2.8,-5.9,107.1*,69.0*
O=S(=O)(Nc1cccc(-c2cn3cccnc3n2)c1)c1ccc(-c2ccccc2)cc1,.,.,16.7,20.5,.,.
CCCCCCc1cc2cc(-c3nnc(-c4ccccc4OC)o3)c(=O)oc2cc1O,.,.,-8.6,23.8,11.9,87.5*
COc1cc(OCC(=O)NC(C)C)cc2c1C(=O)O[C@@H](C)CCCC(=O)CCCCC2,-1.1,8.9,7.6,-1.7,-10.5,72.7*
CC(=O)Oc1ccccc1C(=O)Nc1ccccc1,-26.2,-4.4,-5.6,.,-117.6,-16.5
Cc1cc(NC(=O)NC(=O)c2ccccc2NC(=O)CN(C)C)ccc1Oc1ncc(Br)cn1,.,58.0*,.,14.0,26.3,-64.8
Cc1ccc(S(=O)(=O)Nc2ccc3c(c2)C(=O)N(C)[C@H]2CC[C@@H](CC(=O)NCCc4ccncc4)O[C@H]2CO3)cc1,-5.6,-2.4,-4.5,-10.0[16.7 µM],-2.4,11.3[16.7 µM]
C[C@@H]1CN([C@@H](C)CO)C(=O)c2cccc(NS(=O)(=O)c3ccc(Cl)cc3)c2O[C@H]1CN(C)C(=O)Nc1ccc(C(F)(F)F)cc1,6.1,-6.0,-22.1,3.0[16.7 µM],.,.
CC(C)NC(=O)Nc1cccc2c1O[C@@H](CN(C)S(C)(=O)=O)[C@H](C)CN([C@H](C)CO)C2=O,19.3,3.3,-22.3,2.0[16.7 µM],5.8,1.4[16.7 µM]
COCCCNC(=O)c1cccc(NC(=O)c2ccccc2)c1,-0.4,.,.,.,1.5,7.9
SMILES,GSIS activator,EWS-Fli block,Statin myotox sup,miR-122 sensor,PAX8 inh HTS,Env fusion inh
C[C@H]1CN([C@@H](C)CO)C(=O)c2cc(C#CC3CCCC3)cnc2O[C@H]1CN(C)Cc1ccncc1,-8.3,5.6,-11.4,-9.3[16.7 µM],-1.5,-0.8[16.7 µM]
COc1ccc(CC(=O)OCC(=O)N2CCc3ccccc32)cc1OC,121.2*,4.7,14.5,-0.8,-6.0,.
COc1ccc(NC(=O)Nc2ccc3c(c2)CC(=O)N([C@H](C)CO)C[C@@H](C)[C@H](CN(C)Cc2ccc(C(=O)O)cc2)O3)cc1,25.9,-8.2,0.5,5.0[16.7 µM],.,-14.2[16.7 µM]
C[C@H](CO)N1C[C@H](C)[C@H](CN(C)S(=O)(=O)c2ccc(C#N)cc2)Oc2ncc(-c3cc4ccccc4o3)cc2C1=O,-18.1,1.6,94.9*,-0.7[16.7 µM],.,.
C[C@@H]1CN([C@@H](C)CO)C(=O)c2cccc(N(C)C)c2O[C@@H]1CN(C)C(=O)Nc1ccccc1,-4.3,-4.5,0.4,7.8[16.7 µM],-14.3,.
COc1ccc(-c2cn(-c3ccc(Br)cc3)c3[n+]2CCS3)cc1,-25.6,6.5,-163.4,-1.7,64.9*,18.8
O=C(Cn1ncc(Cl)c(Cl)c1=O)N1CCc2ccccc21,-4.4,54.4*,.,.,65.6*,-99.9
C[C@H](CO)N1C[C@H](C)[C@@H](CN(C)Cc2ccc(C(F)(F)F)cc2)Oc2ccc(NC(=O)Cc3cn(C)c4ccccc34)cc2CC1=O,0.6,15.5,114.8*,-3.2[16.7 µM],50.0,-46.6[16.7 µM]
Cc1ccc(-c2ccc3c(c2)O[C@@H](CN(C)Cc2ccccc2)[C@H](C)CN([C@@H](C)CO)S3(=O)=O)cc1,5.2,28.0,-59.8,17.4[16.7 µM],.,23.9[16.7 µM]
Cc1noc(C)c1NC(=O)Nc1ccc2c(c1)C(=O)N([C@H](C)CO)C[C@@H](C)[C@H](CN(C)C(=O)Nc1cccc3ccccc13)O2,7.0,-3.3,?,-1.4[16.7 µM],.,.
COc1ccc([Si](C)(C)[C@@H]2[C@@H](CCn3cc(CCO)nn3)O[C@]3(C(=O)N(Cc4cccc(N5CCOC5=O)c4)c4ccccc43)[C@H]2C)cc1,.,5.5,.,.,100.2*,-23.5[16.7 µM]
COc1ccc(/C=N/OCC(=O)Nc2cc(C)on2)cc1OC,33.3,-0.3,.,-6.0,44.1,-9.6
N#Cc1c(N)[nH]c2ccc(Sc3ccccc3)cc12,.,60.7*,.,28.4,38.3,-94.0
Cc1ccccc1-c1cnc2c(c1)C(=O)N([C@H](C)CO)C[C@H](C)[C@H](CN(C)Cc1ccncc1)O2,1.8,-6.3,-24.8,4.8[16.7 µM],1.1,14.2[16.7 µM]
CCC1(O)C(=O)OCc2c1cc1n(c2=O)Cc2cc3c(N)cccc3nc2-1 (stereo not drawn),.,54.7*,.,-0.6,110.0*,67.9*
N#C[C@@H]1[C@@H](c2ccc(-c3ccc(F)cc3)cc2)[C@@H](CO)N1S(=O)(=O)Cc1ccccc1,-1.9,-3.0,38.7,.,69.4*,0.5[16.7 µM]
